SMILES strings stand for the structures. About 3,000 (1%) of roughly 290,000 compounds were called active. The sample holds actives, similar compounds and a random draw of the others, so the mix is not that of the screen. No stated cut-off is given here; in the data, active means inhibition mostly above about 36% (no sharp cut-off); inactive means mostly below about 34%.

A short description of this experiment: NOD1 signaling inhibitors, primary screen, cell-based, luminescence, uHTS (AID 1578).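 Further: HEK-293T reporter cells stimulated with the NOD1 agonist gamma-tri-DAP.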 As to conditions: NOD1-driven NF-kB luciferase reporter cells, at 4 µM, stronger effect = higher value.
For the molecule `O=C(O)c1cc(N/N=C/c2ccc3c(c2)OCO3)ccc1Cl`, the inhibition (as a rule, the change of the read-out against control, counted positive when it falls) is -59.6% (inactive). For the molecule `COc1cccc(C2CC(c3cccs3)=NN2S(C)(=O)=O)c1OC` (configuration not stated), the inhibition is -30.3% (inactive).

As to `O=C(Cc1ccccc1)N/N=C/c1cc(Br)cs1`, the inhibition was 1.2% (inactive).

Regarding `O=C(NC1CC1)c1ccc(CS(=O)c2ccccc2)o1` (configuration not stated), the inhibition is -19% (inactive). Consider `COc1ccc(C2CC(c3cccs3)=NN2S(C)(=O)=O)cc1` (configuration not stated), for which the inhibition is -18% (inactive).

As for `O=C(CSc1cccc2cccnc12)N/N=C/c1ccncc1`, the inhibition is -32.7% (inactive). The result for `COc1ccc(C2=NN(c3ccccc3)C(c3cccs3)C2)cc1` (configuration not stated) reads 46.8% (active); that for `O=C(O)c1ccc(/C=C2\CCCc3c2nc2ccccc2c3C(=O)O)cc1`, -24% (inactive). For `CCOc1cc(C2Nc3ccccc3NC3=C2C(=O)CC(C)(C)C3)ccc1O` (configuration not stated), the inhibition was -14.4% (inactive).

On to `Cc1ccc(S(=O)(=O)NC(=O)Nc2ccccc2)cc1`, for which the inhibition was -30.4% (inactive). `Cc1ccc(C(=O)NC2CC3CCCC(C2)N3Cc2ccccc2)cc1` (configuration not stated): the inhibition is 59% (active). For `CCOc1ccccc1C(=O)N/N=C/c1ccoc1` the value was -17.7% (inactive); for `C=CCN(CC=C)c1cnn(-c2nc3ccccc3[nH]2)c(=O)c1Cl`, 11.7% (inactive); for `CCCn1c(NCc2ccco2)nc2ccccc21`, -16.4% (inactive). For the molecule `CCn1c(SCC(=O)N2CCc3ccccc3C2)nc2sc(C)c(C)c2c1=O`, the inhibition is 20.4% (inactive).

`Cn1c(=O)c2c(nc(N/N=C/c3ccc(OC(=O)c4ccco4)cc3)n2Cc2ccc(F)cc2)n(C)c1=O`: the inhibition was 33.2% (inactive). For `Cc1cc(/C=C2\SC(=S)N(Cc3ccco3)C2=O)c(C)n1-c1cccnc1` the value was 8.2% (inactive); for `COc1nc(OC)nc(Oc2ccc(Cl)cc2[N+](=O)[O-])n1`, 0.6% (inactive); for `O=S(=O)(c1ccccc1)c1ncc(C(F)(F)F)cc1Cl`, 50.2% (active). Turning to `Cc1ccccc1Nc1n[nH]c(C)c1[N+](=O)[O-]`, the inhibition was -24.5% (inactive). As for `COc1ccc(-c2cc(=O)oc3cc(OC(C)C(=O)O)ccc23)cc1` (configuration not stated), the inhibition was 29.6% (inactive).

As to `O=C(O)Cc1ccc(NC(=S)NCc2ccco2)cc1`, the inhibition was -27.1% (inactive). Turning to `CC(Oc1ccc(Cl)cc1Cl)c1nc(-c2ccc(NC(=O)c3ccccn3)cc2)no1` (configuration not stated), the inhibition is -18.6% (inactive). The result for `Cc1c(CN(C)Cc2cn(C)nc2-c2ccccc2F)[nH]c2ccccc12` reads -13.2% (inactive); that for `COc1ccc(C(=O)Nc2c(N)nc(SCC(=O)N3CCCCCC3)[nH]c2=O)cc1OC`, -4.3% (inactive); that for `O=C(CCCN1C(=O)/C(=C/c2cccs2)SC1=S)Nc1ccccc1O`, -2% (inactive). In the case of `O=C(CP(=O)(c1ccccc1)c1ccccc1)Nc1cccc(CP(=O)(c2ccccc2)c2ccccc2)c1`, the inhibition is 7.2% (inactive). Consider `C=CCn1c(COc2ccc(Cl)cc2)nnc1SCC(=O)N/N=C/c1ccccc1`, for which the inhibition is 1.1% (inactive).

With `O=S(=O)(NN1CCOCC1)c1ccc(Cl)s1`, the inhibition is -37.6% (inactive).

As for `Cc1ccc(C(=O)NC(=S)N2CCN(c3cc(C)ccc3C)CC2)cc1`, the inhibition was 55.1% (active). `COc1ccc(NC(=S)N2CCN(c3ccccn3)CC2)cc1`: the inhibition is -4.7% (inactive).

Regarding `C/C(=N\N=C(N)N)c1cc(Cl)ccc1Cl`, the inhibition is -23.9% (inactive). Consider `O=C(CCS(=O)(=O)c1ccccc1)Nc1nncs1`, for which the inhibition was 3.3% (inactive). The result for `CSc1nc2sc(-c3ccccc3)cc2c(=O)n1N` reads -13.6% (inactive); that for `Cc1ccccc1CN1CCC(n2nccc2NC(=O)c2cccnc2)CC1`, -23.7% (inactive). In the case of `CCCCNC(=O)[C@@H]1CSC2c3ccccc3C(=O)N21` (some centres not stated), the inhibition is -0.2% (inactive).

On to `C=CCn1cc(C(C)=O)c(=O)[nH]c1=O`, for which the inhibition is -20.3% (inactive).

As for `O=C(c1c[nH]c2ccccc12)C(Cl)c1ccccc1` (configuration not stated), the inhibition is 96.9% (active). With `CCOc1ccc(NS(=O)(=O)c2ccc(NC(=O)C3CC3)cc2)cc1`, the inhibition is 23.9% (inactive). Take `Cc1ccc(-c2nn(CC(=O)NCc3cc(-c4nn(C)c(=O)c5ccccc45)ccc3C)c(=O)c3ccccc23)cc1`: the inhibition was 93.8% (active). For the molecule `Cc1cccc(C)c1OCC(=O)Nc1cccc(C(=O)O)c1`, the inhibition is -10.3% (inactive). With `CC(C)Sc1nnc(NC(=O)C2CC2)s1`, the inhibition was 37.9% (active).

Turning to `N#Cc1cnc(SCC(=O)NNC(=O)COc2cccc3ccccc23)nc1N`, the inhibition is -19.9% (inactive). Consider `CC(C)C(NS(=O)(=O)c1ccccc1)C(=O)OCc1cc([N+](=O)[O-])cc2c1OCOC2` (configuration not stated), for which the inhibition was -12.4% (inactive).

For `COc1ccc(Br)cc1C1CC(=O)C(C)C(c2cc(Br)ccc2OC)N1` (configuration not stated), the inhibition is -12% (inactive). The result for `O=C(Nc1ccc(N2CCOCC2)cc1)C1CC(=O)N(c2ccccc2)C1` (configuration not stated) reads -35.3% (inactive); that for `Nc1[nH]c(N=NC(=O)c2ccccc2)c2ccccc12`, -58.4% (inactive); that for `Cc1noc(-c2ccccc2)c1NC(=O)Nc1ccccc1`, 2% (inactive). On to `CSc1ccccc1OCc1cc(C(=O)N2CCC(Oc3cccnc3)CC2)no1`, for which the inhibition is -30.2% (inactive).

In the case of `CCOC(=O)c1sc(N(Cc2ccccc2)C(=O)COC(=O)c2ccccc2O)nc1C`, the inhibition is -48% (inactive). As for `O=S(=O)(Nc1ccc(N=Nc2ccc(O)c3ccccc23)cc1)c1ccccc1`, the inhibition is 13% (inactive). With `Cn1c(N)c(C(=O)CCl)c(=O)n(Cc2ccccc2)c1=O`, the inhibition was 43.7% (inactive). Take `N#CC1=C(SCC(=O)NC2CC2)NC(=O)C(C#N)C12CCCCC2` (configuration not stated): the inhibition was 15.7% (inactive).

In the case of `Cc1ccc(S(=O)(=O)N2CCN(C(=O)CSc3nnc(-c4ccco4)o3)CC2)cc1`, the inhibition is -19% (inactive). Turning to `CC(C)[C@H](NC(=O)N1CCn2c1nc1ccccc12)C(=O)N[C@H](C(=O)O)c1ccccc1`, the inhibition is 68.4% (active).

Consider `CC(C)(C)c1cnnn1-c1ccc(C(=O)CCl)cc1`, for which the inhibition is 77.3% (active). With `O=C(c1ccco1)N(Cc1ccco1)Cc1cc2ccccc2[nH]c1=O`, the inhibition is 5.8% (inactive). Consider `O=[N+]([O-])c1ccc(CN2CCCCCC2)cc1`, for which the inhibition is -21% (inactive).

Take `Cn1nnnc1N=N/C(=N/Nc1ccccc1)c1ccccc1`: the inhibition is -8.4% (inactive). On to `COc1cccc(-c2nc(-c3ccccn3)no2)c1`, for which the inhibition was 65% (active).

As to `CN(C)c1nc2ncn(Cc3ccccc3)c2c(=O)[nH]1`, the inhibition is 5.2% (inactive). For `COc1ccc(-c2cc(C(=O)N/N=C(\C)c3ccco3)c3ccccc3n2)c(OC)c1` the value was -42.5% (inactive).

(Values after PubChem BioAssay AID1578 (Sanford-Burnham Center for Chemical Genomics, 2009).)
